FBW7 act: human FBW7 E3 ligase activation, primary screen. hit rate 0.13% among 650,000. normalized activity (activation), % at 26.1 µM. AlphaScreen FBW7–phospho-cyclin E peptide binding, activator screen. Q969H0. AID 1259310; in the data active = normalized activity above about 1.9%;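 also: purified mutant Fbw7 with reduced substrate affinity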
MITF inh: blocks human microphthalmia-associated transcription factor. AlphaScreen MITF homodimerization, bead proximity signal. inhibition, % at 2.6 µM. hit rate 0.91% among 650,000; in the data active = inhibition above about 50%;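 also: 0% = vehicle wells with protein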
Target sequence (O75030 whole entry, looked up): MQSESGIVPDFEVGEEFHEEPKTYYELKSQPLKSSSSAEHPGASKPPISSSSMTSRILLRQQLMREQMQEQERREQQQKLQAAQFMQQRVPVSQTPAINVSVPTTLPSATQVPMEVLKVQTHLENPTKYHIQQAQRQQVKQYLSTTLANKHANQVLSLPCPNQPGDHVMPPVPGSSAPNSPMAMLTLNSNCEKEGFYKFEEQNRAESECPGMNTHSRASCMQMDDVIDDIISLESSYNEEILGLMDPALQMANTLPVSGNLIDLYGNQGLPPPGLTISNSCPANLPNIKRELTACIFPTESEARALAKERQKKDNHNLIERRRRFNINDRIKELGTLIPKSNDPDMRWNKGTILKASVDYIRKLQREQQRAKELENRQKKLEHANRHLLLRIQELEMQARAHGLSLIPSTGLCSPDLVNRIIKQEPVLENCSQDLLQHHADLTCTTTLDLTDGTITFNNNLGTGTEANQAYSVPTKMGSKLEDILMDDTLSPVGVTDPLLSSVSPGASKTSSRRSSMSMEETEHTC
TEAD-YAP inh: TEAD-YAP interaction inhibition. HEK-TIYL cells, TEAD-Gal4/YAP UAS-luciferase luminescence. inhibition, % at 9.12 µM. hit rate 1.4% among 640,000. AID 1259422; in the data active = inhibition above about 32%;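 also: 0% = median of test compound wells and 100% = reference inhibitor wells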
GPR151 ag: human GPR151 activation. Q8TDV0. PathHunter beta-arrestin GPR151 cells, luminescence. activation, % at 11.2 µM. hit rate 1% among 650,000. AID 1508602; in the data active = activation above about 4.9%;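 also: 0% = median of compound wells and 100% = cells with positive control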
Active calls of the source: *. Most compounds without a hit are left out; they make up all but 3.5% or so of the library.

Results for CCc1cc(OCCCN2CCNCC2)ccc1Cl ?
FBW7 act: 0.1; MITF inh: 3.9; TEAD-YAP inh: -4.9; GPR151 ag: 0.8

Results for O=C(O)c1ccc(N2C(=O)c3ccc(Oc4ccc([N+](=O)[O-])cc4)cc3C2=O)cc1[N+](=O)[O-] ?
FBW7 act: 2.5*; MITF inh: -9.7; TEAD-YAP inh: 2.9; GPR151 ag: -0.3

What do the screens show for `O=C1C(=O)c2cc([N+](=O)[O-])ccc2-c2ccc([N+](=O)[O-])cc21`?
FBW7 act: -0.6; MITF inh: 15.3; TEAD-YAP inh: 53.5*; GPR151 ag: 1.1

Results for COc1cccc(NC(=O)CN(C)CC(=O)Nc2ccc(-c3ccccc3)cc2)c1 ?
FBW7 act: -0.4; MITF inh: -1.1; TEAD-YAP inh: -7.0; GPR151 ag: 0.7

How did O=C(Cn1ncc2c(=O)oc3ccccc3c21)Nc1ccc2c(c1)OCO2 do in these assays?
FBW7 act: 0.2; MITF inh: 2.5; TEAD-YAP inh: 4.8; GPR151 ag: 0.1

What do the screens show for `Cc1cccc(Oc2nc3c(C)cccn3c(=O)c2/C=C(\C#N)C(=O)N2CCOCC2)c1`?
FBW7 act: 0.1; MITF inh: 16.5; TEAD-YAP inh: 35.6*; GPR151 ag: -0.1

How did COc1ccc(CC(=O)Nc2cc(Nc3ccccc3-c3ncn[nH]3)ccn2)cc1 do in these assays?
FBW7 act: 0.6; MITF inh: 7.3; TEAD-YAP inh: 12.8; GPR151 ag: -1.0

How did CC(C)(C)C(=O)CN(Cc1ccco1)S(=O)(=O)/C=C/c1ccccc1 do in these assays?
FBW7 act: 0.0; MITF inh: 11.8; TEAD-YAP inh: -2.8; GPR151 ag: 0.8

What do the screens show for `COc1ccc(OCC(=O)OCc2cc(C(C)=O)ccc2OC)cc1`?
FBW7 act: 0.1; MITF inh: 1.3; TEAD-YAP inh: -0.6; GPR151 ag: -1.3

What do the screens show for `FC(F)(F)c1cc(-c2cnc3c(NCc4ccco4)nccn23)cc(C(F)(F)F)c1`?
FBW7 act: 0.3; MITF inh: 6.0; TEAD-YAP inh: -4.5; GPR151 ag: 0.9

What do the screens show for `CC(C)n1cnc2c(NC3CCN(Cc4ccccc4)CC3)nc(Nc3ccncc3)nc21`?
FBW7 act: -0.1; MITF inh: -10.1; TEAD-YAP inh: 68.6*; GPR151 ag: -0.7

How did CNC(=O)c1ccc2c(c1)N=C(C)c1c(C)ccc(C)c1S2 do in these assays?
FBW7 act: 1.1; MITF inh: 19.8; TEAD-YAP inh: 48.0*; GPR151 ag: 1.0

What do the screens show for `COc1cc(-c2cnc3ccc(NCc4cccs4)nn23)ccc1O`?
FBW7 act: 0.1; MITF inh: -0.2; TEAD-YAP inh: 40.5*; GPR151 ag: 0.2

What do the screens show for `Cc1cccc(NC(=O)/C(C#N)=C\c2ccccc2O)c1`?
FBW7 act: 0.0; MITF inh: 10.8; TEAD-YAP inh: -50.7; GPR151 ag: 0.2

Results for CC1=C(C(=O)Nc2ccc(C)cn2)C(c2cccs2)C2=C(CC(C)(C)CC2=O)N1 (stereo not given) ?
FBW7 act: -0.1; MITF inh: -4.9; TEAD-YAP inh: 57.7*; GPR151 ag: -0.3

What do the screens show for `Cc1ccccc1OCC1=NN2C(=N)/C(=C/c3cccnc3)C(=O)N=C2S1`?
FBW7 act: 0.0; MITF inh: 0.2; TEAD-YAP inh: 1.3; GPR151 ag: 1.5

What do the screens show for `COc1ccc(-c2nc(NC3CCN(Cc4ccccc4)CC3)c3ncn(C(C)C)c3n2)cc1`?
FBW7 act: 0.2; MITF inh: 10.4; TEAD-YAP inh: -2.6; GPR151 ag: -2.8

How did CCOC(=O)N1CCN(C(=O)c2ccc(Cn3c(=S)[nH]c4ccccc4c3=O)cc2)CC1 do in these assays?
FBW7 act: 0.0; MITF inh: -6.4; TEAD-YAP inh: 45.3*; GPR151 ag: -0.7

How did Cc1cc2cc3c(cc2n2c(=O)n(CCN(C)C)nc12)OCO3 do in these assays?
FBW7 act: 0.1; MITF inh: -0.4; TEAD-YAP inh: -4.4; GPR151 ag: 0.4

How did COC(=O)c1ccc(N2CCCC2)c(NS(=O)(=O)c2ccc(C)cc2)c1 do in these assays?
FBW7 act: 0.6; MITF inh: 6.5; TEAD-YAP inh: 40.9*; GPR151 ag: -1.1

How did CC(C)Cc1cc(C(=O)Nc2cccc(Cl)c2)no1 do in these assays?
FBW7 act: 0.0; MITF inh: -24.3; TEAD-YAP inh: -47.8; GPR151 ag: 0.4

What do the screens show for `COc1ccc2occ(C(=O)c3oc4ccccc4c3N)c2c1`?
FBW7 act: -0.1; MITF inh: -2.4; TEAD-YAP inh: 32.3*; GPR151 ag: -5.0

How did O=C(NCCc1ccccc1)C1CCN(c2nnc(N3CCCC3=O)s2)CC1 do in these assays?
FBW7 act: 0.0; MITF inh: -7.3; TEAD-YAP inh: 4.1; GPR151 ag: -3.0
